# Source: PubChem BioAssay
# Shiga inhibitor: inhibitors of Shiga toxin in Vero cells; Vero cells, Shiga toxin protein synthesis inhibition reporter; inhibition, % at 38.7 µM; actives 9.2% (n = 290,000); AID 2315; in the data active = inhibition mostly above about 28%, no sharp cut-off; inactive = mostly below about 43%; note: 0% is about no effect
# SARS PLP yeast: blocks SARS-CoV papain-like protease in a yeast assay. Potency, µM (doses to about 32.9 µM), inactives show at the top dose activity, positive = growth rescue, actives largely listed as activators. actives 0.19% (n = 330,000). S. cerevisiae expressing SARS-CoV PLpro, growth rescue; note: potency is the fitted concentration of half-maximal effect; 0% is about no effect; nearly all actives have a fitted effect of over 55% in size
# NS1 function inh: influenza NS1 inhibition. Potency, µM (series often up to 46.1 µM), without a hit: at the top dose activity, positive = more growth. actives 0.4% (n = 270,000); note: potency is the fitted concentration of half-maximal effect; actives are rising curves; nearly all actives have a fitted effect of over 50% in size
#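 Growth recovery, yeast-based: influenza A NS1 expressed in S. cerevisiae causes slow growth, and suppressors are detected by OD600. The parent strain without NS1 is used as positive control.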
# Cycloheximide cs: affects cycloheximide protein synthesis inhibition readout, counter-screen; actives 12% (n = 300,000); cell reporter, cycloheximide protein synthesis inhibition counterscreen; max response, %; in the data active = max response mostly above about 13%, no sharp cut-off; inactive = mostly below about 14%; note: read at 38.3 µM for the half of the compounds with a filed dose; 0% is about no effect
# Numbers without * were called inactive; ? = inconclusive; · = not tested or not shown. Sampled rows, rich in hits. Any-hit rate of the full collection: about 12%. Unless noted, calls come from the whole dose curve.
SMILES,Shiga inhibitor,SARS PLP yeast,NS1 function inh,Cycloheximide cs
COc1cccc(CSc2nc3ccncc3[nH]2)c1,50*,-1%,21%,41*
COc1ccccc1N1CCN(/N=C/c2cc([N+](=O)[O-])ccc2Cl)CC1,-7,3%,·,0
O=C(c1ccc(Cl)cc1)N1N=CCC1(O)c1ccc(Cl)cc1 (stereo unspecified),38,-9%,-6%,22*
C[C@]12c3[nH]c4cc(-c5ccco5)ccc4c3CCN1C(=O)[C@@H](CC(=O)NCc1ccco1)C[C@@H]2C(=O)N1CCCCC1,·,-5%,·,·
Cc1ccc(C)c(OCc2cc(C(=O)N3C[C@@H](C)O[C@@H](C)C3)no2)c1,87*,?,-25%,48*
Cc1nc(NC(=O)c2cc3ccccc3o2)ccc1Br,23,0%,-8%,11
O=C(Nc1cccnc1)c1cc2cc(Br)ccc2o1,·,7%,-36%,22*
CCc1nc(SCc2ccc(OC)c(Br)c2)n[nH]1,69,-6%,-2%,10
CCOc1ccc(S(=O)(=O)N2CCOCC2)cc1NC(=O)CSCc1ccc(C)cc1,·,11%,·,·
COc1ccc(CC(=O)NNC2=Nc3cccc4cccc2c34)cc1,14,8%,1%,-1
CC(C)c1ccc(C(O)c2cnc(C(C)C)n2C)cc1 (stereo unspecified),47*,-3%,-2%,36*
O=S(=O)(c1ccccc1)N1c2cc(Cl)ccc2Oc2nc3ccccc3nc21,94*,-17%,4%,65*
COc1ccccc1C(=O)N/C(=C/c1ccc2c(c1)OCO2)C(=O)Nc1ccc(C(=O)O)cc1,-5,-10%,1%,-4
CCCCC(c1nnnn1Cc1ccco1)N1CCN(c2nc3ccccc3s2)CC1 (stereo unspecified),62*,-9%,-128%,23*
CCOC(=O)c1sc(=NC(=O)c2ccccc2)n(C)c1C,90*,0%,·,36*
COc1ccc(NC(=O)C(C/C=C(/C)Cl)C(C)=O)cc1 (stereo unspecified),7,18%,-1%,0
COc1cc(/C=N/NC(=O)C(=O)Nc2ccccn2)ccc1O,-2,26%,0%,18
O=C(Nc1ccc(S(=O)(=O)N2CCCCCC2)cc1)c1[nH]ncc1[N+](=O)[O-],56*,-4%,6%,28*
O=C(Nc1ccc(S(=O)(=O)Nc2ncccn2)cc1)C1CC(=O)N(c2ccc(Cl)cc2)C1 (stereo unspecified),-2,-1%,-3%,-3
O=C(N/N=C/c1ccc(-c2cccc(C(F)(F)F)c2)o1)c1cccc(F)c1,40*,-17%,6%,32*
C/C(CC(=O)Nc1ccc2c(c1)OCO2)=N\NC(=O)C(c1ccccc1)c1ccccc1,-7,-24%,?,-2
O=c1oc2ccccc2cc1-c1nc(-c2cccs2)cs1,37,-10%,-1%,14*
CN(C)CCN(C(=O)c1ccc(S(=O)(=O)N(C)c2ccccc2)cc1)c1nc2ccc(Cl)cc2s1,64*,-3%,12%,34*
O=C(O)c1ccc(C(=O)O)c(C(=O)Nc2ccc3c(c2)Cc2ccccc2-3)c1,·,·,-1%,·
C/C(N)=C(/C#N)C(=O)CSc1nnc(Nc2ccccc2C)s1,51*,14%,13%,46*
SMILES,Shiga inhibitor,SARS PLP yeast,NS1 function inh,Cycloheximide cs
C/C(=N\NC(=O)C1COc2ccccc2O1)c1cc2ccccc2o1 (stereo unspecified),7,-8%,·,7
COc1ccc(CCNC(=O)C2CCCN2S(=O)(=O)c2ccc(F)cc2)cc1OC (stereo unspecified),-12,-1%,-6%,-2
CCCc1cc(=O)[nH]c(SCC(=O)c2[nH]c(C)c(C(=O)OCC)c2C)n1,32,23%,?,-3
CSc1ccccc1C(=O)NC(C)c1ccc(-n2ccnc2)cc1 (stereo unspecified),-20,4%,9%,9
O=C(c1cccc(C(F)(F)F)c1)N(c1ccccn1)C1CCCCC1,-6,-1%,·,5
Cc1ccc(Nc2nc(-c3ccc(C)cc3)c(CC(=O)O)s2)cc1,79,-3%,4%,14*
CC(=O)Nc1ccc(-c2csc(Nc3ccc(S(N)(=O)=O)cc3)n2)cc1,-7,-1%,·,6
Cc1noc(C)c1COC(=O)C1CCN(S(=O)(=O)c2ccc(F)cc2)CC1,·,1%,·,·
O=c1[nH]c(O)c(N=Nc2ccc(SC(F)F)cc2)c(=O)[nH]1,36,0%,-2%,20*
Cc1cc2nc(-c3cccnc3SCC(=O)NCc3ccco3)[nH]c2cc1C,42,-31%,-12%,21*
Oc1ccc(N2CCN(CC(O)c3ccccc3)CC2)cc1 (stereo unspecified),-12,1%,10%,-3
COc1ccc(C(=O)Nc2nc3ccccc3c(=O)[nH]2)cc1,82*,2%,-54%,44*
Cc1ccc(S(=O)(=O)N2CCN(C(=O)CC(C)n3cncn3)CC2)cc1 (stereo unspecified),-13,0%,27%,-5
Cc1cc(C(=O)c2ccc(Cl)cc2)c(NC(=O)CCl)s1,-6,3%,-34%,-3
CC(=C/c1ccc(C(C)C)cc1)/C=N/NC(=O)Cn1nnnc1N,23,-1%,11%,13
COC(=O)CCc1nc2c(C#N)c(-c3ccc(Cl)cc3)ccn2n1,-10,-3%,·,-1
O=C1C([N+](=O)[O-])=C(O)c2cccc3cccc1c23,8,2%,9%,11*
Cc1ccc(Nc2nnc(-c3ccc4c(c3)OCO4)o2)c(C)c1,62*,-1%,-14%,32*
Cc1ccc(S(=O)(=O)N2CCCC2)cc1C(=O)NCc1ccccc1CN1CCCC1,·,-8%,·,·
COc1cccc(COC(=O)c2sc3nc4n(c(=O)c3c2C)CCC4)c1OC,·,0%,·,·
O=C(CSc1nnc(CNc2ccc(Cl)cc2)n1Cc1ccccc1)NCc1ccco1,19,-9%,-21%,14*
CCCCOc1ccc(CN2CCC(O)CC2)cc1,91*,-13%,-19%,37*
CCc1ccc(-c2nc(CS(=O)CC(=O)NCCc3ccccc3)c(C)o2)cc1 (stereo unspecified),43,6%,-2%,21*
O=C(N/N=C/c1ccc2cccnc2c1)c1nc2ccccc2c(=O)[nH]1,35*,0%,-3%,30*
CCc1ccc(S(=O)(=O)/N=C2\C=C(NS(=O)(=O)c3ccccc3)C(=O)c3ccccc32)cc1,44*,-8%,-5%,30*
SMILES,Shiga inhibitor,SARS PLP yeast,NS1 function inh,Cycloheximide cs
CC(=O)Nc1nnc(SCc2cccc(F)c2)s1,21*,-1%,-9%,13
COc1cccc(CNC(=O)CCC2CCCN(C(=O)c3cc4ccccc4o3)C2)c1 (stereo unspecified),68*,0%,-5%,48*
Cc1ccc(NC(=O)C(C)OC(=O)c2ccc(NC(=O)CC#N)cc2)cc1S(=O)(=O)N1CCOCC1 (stereo unspecified),·,5%,·,·
Cc1cc(=O)oc2cc(OS(C)(=O)=O)ccc12,-13,-3%,-3%,-2
COc1ccc(-c2nc(-c3ccccn3)no2)cc1,-19,-5%,-7%,-9
CC(C)Oc1ccc(-c2nc(NCC3CCCO3)c3ccccc3n2)cc1 (stereo unspecified),47*,-3%,-5%,20*
C=C1CN(C(C(=O)OC)C(C)C)S(=O)(=O)c2ccc(F)cc21 (stereo unspecified),-6,·,·,7
O=C(Nc1cccc(F)c1)Nc1ccnn1C1CCN(C(=O)c2ccccn2)CC1,42*,2%,10%,23*
O=C(Nc1nc2ccccc2[nH]1)c1ccccc1O,97*,-3%,6%,37*
CC1CCN(C(=O)CNC(=O)c2ccc(Br)o2)CC1,·,-5%,·,·
COc1cc(/C=N/NC(=O)c2nonc2C)ccc1O,63*,-1%,6%,29
CC(C)CNC(=O)c1ccc2c(c1)C(=O)N(C1CCCCC1)C2=O,-3,15%,-4%,-3
CCOC(=O)C1CCN(C(=O)/C=C/c2ccccc2)CC1,73*,3%,·,33
COC(=O)c1cc(S(=O)(=O)N2CCN(C3CCCCC3)CC2)c[nH]1,-3,3%,-5%,-2
COc1ccc(C(=O)Nc2c(N)nc(SCC(=O)N3CCC(C)CC3)[nH]c2=O)cc1,-9,-4%,8%,-2
CN(Cc1nc(-c2ccccn2)no1)S(=O)(=O)c1ccccc1,61*,0%,1%,24*
CCOc1ccc(N2CC(C(=O)Nc3nnc(Cc4ccccc4)s3)CC2=O)cc1 (stereo unspecified),-5,-1%,19%,-5
c1ccc(CCN2CCOCC2)nc1,·,·,-3%,·
O=C(O)c1ccc(OCc2ccc(C(=O)O)o2)cc1,32,1%,6%,15*
